An excerpt weighted towards active compounds, which were near 1.9% of everything screened.
KLF5 inh: suppresses KLF5 promoter-driven expression | DLD-1 KLF5 promoter-luciferase reporter, luminescence | inhibition, % at 5 µM | 290,000 tested, 0.23% active | AID 1700;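 active means inhibition above a per-plate limit of that plate's mean compound inhibition plus 3 SD, cut at about 60% in these data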;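 further: 0% = DMSO wells and 100% = LY294002 at 200 µM; higher means less KLF5 promoter-driven luciferase light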
APP transl inh: APP translation inhibition | SH-SY5Y APP 5'UTR-luciferase reporter, luminescence | inhibition, % at 2 µM | 190,000 tested, 0.82% active;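 active means inhibition above a set limit, derived from the sample mean plus 3 SD, cut at about 45% in these data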
Ba/F3 V617F tox: loss of viability in JAK2V617F-driven Ba/F3 cells; 220,000 tested, 1.1% active; Ba/F3 EpoR-JAK2V617F viability, ATP luminescence; inhibition, % at 5.6 µM; AID 1446;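 active means inhibition above the campaign mean plus 3 SD over all tested compounds, cut at about 24% in these data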;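 further: cytokine-independent growth of Ba/F3 cells driven by EpoR plus mutant JAK2; 0% = DMSO-treated cells and 100% = JAK inhibitor I control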
IEC-6 tox: counter-screen for KLF5 inhibitors: cytotoxicity in IEC-6 cells. IEC-6 cytotoxicity, luminescence viability. inhibition, % at 5 µM. 290,000 tested, 0.78% active. AID 1825;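 further: 0% = plate median of test compound wells and 100% = cytotoxic reference compound wells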
BaF3 tox: counter-screen for JAK2V617F inhibitors: parental Ba/F3 viability inhibitors; CellTiter-Glo ATP luminescence; 220,000 tested, 1.1% active; AID 1486; inhibition, % at 5.6 µM;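 active means inhibition above a per-campaign cutoff, the mean inhibition of all tested compounds plus 3 SD, cut at about 27% in these data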;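 further: 0% = DMSO wells and 100% = JAK Inhibitor I control wells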
IEC-6 tox confirm: confirmation of cytotoxic compounds in rat IEC-6 intestinal epithelial cells; shares compounds with IEC-6 tox; IEC-6 rat intestinal epithelial viability, luminescence; inhibition, % at 5 µM; 1,900 tested, 63% active; AID 1907;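 further: 0% = vehicle and 100% = reference cytotoxic drug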
* = called active by the depositor; x = not tested or not shown. Unless noted, no stated cut-off is given here; in the data, active means inhibition above about 22%; inactive means the rest.

SMILES	KLF5 inh	APP transl inh	Ba/F3 V617F tox	IEC-6 tox	BaF3 tox	IEC-6 tox confirm
O=[N+]([O-])c1cc(C=Nc2cccc3c(O)cccc23)ccc1Cl	-13	x	x	33*	x	-4
COc1cc(Cl)c([C@@H]2C[C@H]3CN(c4ccccc4)C(=O)[C@]34CCCN24)cc1OC	-26	-14	2	0	7	x
NC(=O)c1ncn([C@@H]2O[C@H](CO)[C@@H](O)[C@H]2O)n1	-23	-14	5	13	9	x
Nc1nc(Cl)nc2c1ncn2[C@@H]1O[C@H](CO)[C@@H](O)[C@H]1O	31	-1	0	44*	3	-6
COc1ccccc1NC(=O)c1ccc(NC(=O)Cc2n[nH]c(=O)c3ccccc23)cc1	-5	x	6	25*	-7	17
Cc1cc(C)n2nc(C(=O)NNC(=O)c3ccc(Cl)cc3)nc2n1	-35	x	2	5	-3	x
CC(C)(C)C(=O)NC(=S)NNC(=O)c1ccc(-c2ccccc2)cc1	57	67*	37*	40*	36*	47*
Cc1ccc2oc(=O)c(/C=C(\O)c3cccs3)nc2c1	-84	x	-1	-1	2	x
Cc1ccc(C)c(N2CCN(C(=O)c3ccc(CS(=O)(=O)c4ccccc4C)o3)CC2)c1	5	-11	1	4	8	x
Cc1cc(/C=N/NC(N)=S)c(O)c(/C=N/NC(N)=S)c1	-16	x	-2	90*	2	13
CCCc1nc2oc3c(NCCN(C)C)ncnc3c2c2c1CCCC2	11	-10	-1	4	-1	x
Cc1cc(C)c(NC(=S)N2CCC(N(C)CC3CCCO3)CC2)c(C)c1 (centres undefined)	-3	16	-7	27*	2	-7
COc1ccc(NC(=O)CCC(=O)c2cccs2)cc1S(=O)(=O)Nc1ccc(Cl)cc1	-9	-6	0	-4	7	x
COCCCNC(=O)Cc1c(C)c2c(cc(C)c3c(C(C)(C)C)coc32)oc1=O	61	x	x	84*	x	59*
COc1ccc(N2CCN(CCCn3c(=S)[nH]c4ccccc4c3=O)CC2)cc1	4	x	x	43*	x	13
Cc1cccc(NC(=O)CSc2nc3ccccc3nc2N2CCCC2)c1	-10	x	x	32*	x	5
CCc1nc2c(n1O)CCc1nonc1-2	-19	-17	-2	5	4	x
Cc1cc2nc(/C=C/c3cccnc3)[nH]c2cc1C	6	x	x	88*	x	59*
CCS(=O)(=O)c1ncc(Cl)c(C(=O)Nc2ccccc2OC)n1	20	x	x	29*	x	19
COc1ccccc1N1CCN(c2ccnc3cc(Cl)ccc23)CC1	42	x	x	65*	x	53*
CCCCCCCn1c(=N)n(CC(=O)c2ccco2)c2ccccc21	-7	-12	5	6	6	x
Cc1ccc[n+](Cc2ccc([N+](=O)[O-])cc2)c1	-28	-16	2	0	11	x
COC(=O)c1ccc(NC(=O)c2nc(S(=O)(=O)Cc3cccc(C)c3)ncc2Cl)cc1	14	x	x	43*	x	14
COc1ccc2[nH]c(-c3cccc(F)c3)cc(=O)c2c1	60	93*	76*	75*	74*	60*
COc1ccc(-c2oc3cccnc3c2C#CCO)cc1	-17	x	x	29*	x	16
SMILES	KLF5 inh	APP transl inh	Ba/F3 V617F tox	IEC-6 tox	BaF3 tox	IEC-6 tox confirm
O=C(Cc1cccs1)Nc1nnc(COc2ccccc2)s1	-31	-10	-2	2	4	x
O=C(c1c[nH]c2ccccc12)C(O)C(c1ccccc1)N1CCOCC1 (centres undefined)	-11	-6	-4	-3	4	x
COc1ccc(C/C(C)=N\NC(=O)c2cn(C)c3ccccc23)cc1OC	41	x	18	31*	10	-9
N=c1ccn2c(n1)O[C@H]1[C@H](O)[C@@H](CO)O[C@H]12	6	x	x	92*	x	74*
O=[N+]([O-])c1cc([N+](=O)[O-])c2cc3ccccc3nc2c1	3	x	x	46*	x	12
Cc1cccc(/C=N/NC(=O)c2c(-c3ccccc3)noc2C)c1O	44	x	x	27*	x	48*
NC(=O)c1c(C(F)(F)F)cc(-c2ccccc2)nc1NCCO	-4	-6	-2	-3	4	x

Screening data as filed in PubChem BioAssay.
